# From the supplement of paper PMC6992640
# ± gives the standard deviation of the averaged measurements.
# Key:
# Test in all cases: cell viability (% of vehicle); higher = less cytotoxic
# Settings in all cases: 10 µM; 72 h
# [1] = tested on: HCI01 (cells of a triple-negative basal-like breast cancer xenograft)
# [2] = tested on: HCI03 (cells of an ER-positive luminal breast cancer xenograft)
# [3] = tested on: HCI09 (cells of a triple-negative luminal androgen receptor type breast cancer xenograft)
# [4] = tested on: HCI11 (cells of an ER-positive luminal breast cancer xenograft)
# [5] = tested on: HCI13 (cells of an ER-positive luminal breast cancer xenograft)
# [6] = tested on: HCI16 (cells of a triple-negative basal-like breast cancer xenograft)
# [7] = tested on: UCD52 (cells of a triple-negative basal-like breast cancer xenograft)
# [8] = tested on: WHIM2 (cells of a triple-negative basal-like breast cancer xenograft)
# [9] = tested on: WHIM30 (cells of a triple-negative basal-like breast cancer xenograft)
# 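Further: PDX cells carrying CMV promoter-driven luciferase, viability read as total photon flux per second by IVIS imaging following D-luciferin, vehicle control 0.1% DMSO.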
SMILES,cell viability [1],cell viability [2],cell viability [3],cell viability [4],cell viability [5],cell viability [6],cell viability [7],cell viability [8],cell viability [9]
NC(N)=Nc1nc(CSCCC(N)=NS(N)(=O)=O)cs1 [Famotidine],120 ± 16,127,103 ± 8.7,98.9,149 ± 20,98.6,78.5 ± 6.2,85.9 ± 6.1,165 ± 4.1
CN(Cc1ccc(C(C)(C)C)cc1)Cc1cccc2ccccc12.Cl [Butenafine HCl],104 ± 1.5,99.2,117 ± 19,104,72.7 ± 4.7,151,81.4 ± 2.7,56.2 ± 12,142 ± 3.3
O=C(O)c1cc(-c2ccccc2)nc2ccccc12 [Cinchophen],157 ± 2.4,125,104 ± 7.1,107,111 ± 1.3,124,120 ± 4.4,138 ± 6.4,139 ± 28
C#CCC(Cc1cnc2nc(N)nc(N)c2n1)c1ccc(C(=O)NC(CCC(=O)O)C(=O)O)cc1 (stereo unspecified) [Pralatrexate],134 ± 15,117,102 ± 11,115,157 ± 27,103,110 ± 8.8,121 ± 10,117 ± 4.2
CCOC(=O)n1ccn(C)c1=S [Carbimazole],90.9 ± 7.9,145,95 ± 11,93.4,66.4 ± 18,101,95.5 ± 7.5,104 ± 30,135 ± 11
O=C(O)C=Cc1ccc(Cn2ccnc2)cc1 [Ozagrel],95.1 ± 6.6,145,90.9 ± 16,106,116 ± 6.6,98.4,88 ± 3.2,97.8 ± 2.4,87.2 ± 20
C[N+]1(C)C2CCC1CC(OC(=O)C(O)c1ccccc1)C2.[Br-] (stereo unspecified) [Homatropine Methylbromide],96.2 ± 1.2,97.6,89.8 ± 18,85.9,105 ± 5,114,104 ± 1.8,112 ± 8,50.8 ± 2.7
COc1ccc(C2CNC(=O)C2)cc1OC1CCCC1 (stereo not drawn) [S- (+)-Rolipram],144 ± 9,152,94.4 ± 32,121,144 ± 31,136,99.5 ± 11,117.8 ± 0.47,134 ± 9.9
COc1ccc(CC2c3cc(OC)c(OC)cc3CC[N+]2(C)CCC(=O)OCCCCCOC(=O)CC[N+]2(C)CCc3cc(OC)c(OC)cc3C2Cc2ccc(OC)c(OC)c2)cc1OC.O=S(=O)([O-])c1ccccc1.O=S(=O)([O-])c1ccccc1 (stereo unspecified) [Atracurium Besylate],187 ± 100,110,87.1 ± 58,81,80.1 ± 19,145,126 ± 2.7,71.5 ± 12,97.1 ± 7
Cc1ccc(NC(=O)C2(c3ccc4c(c3)OC(F)(F)O4)CC2)nc1-c1cccc(C(=O)O)c1,104 ± 31,89.5,78.15 ± 0.74,101,66 ± 2.5,103,86.82 ± 0.29,92.4 ± 28,157 ± 13
Nc1nc(N)c2nc(-c3ccccc3)c(N)nc2n1 [Triamterene],105 ± 25,148,116 ± 17,109,120 ± 12,138,123 ± 28,94.5 ± 15,122 ± 17
O=P(O)(O)C(O)(Cn1ccnc1)P(=O)(O)O [Zoledronic Acid],134 ± 17,135,88.4 ± 13,172,75.2 ± 8.7,94.7,60.6 ± 1.4,68.7 ± 15,107 ± 21
c1cc(CN2CCCNCCNCCCNCC2)ccc1CN1CCCNCCNCCCNCC1 [Plerixafor (AMD3100)],99.4 ± 11,86.8,92.6 ± 9.3,84.7,85.1 ± 4.1,87.9,92.3 ± 9.7,73 ± 11,110 ± 12
O=C1CCc2cc(OCCCCc3nnnn3C3CCCCC3)ccc2N1 [Cilostazol],133 ± 7.6,125,78.2 ± 12,106,126 ± 24,93.7,80.8 ± 7.3,191 ± 27,125 ± 25
O=C([O-])Cc1ccccc1Nc1c(Cl)cccc1Cl.[Na+] [Diclofenac Sodium],94.9 ± 18,120,81.3 ± 5.4,73.9,105 ± 26,111,73.6 ± 8.9,90.2 ± 14,81.348 ± 0.07
CN(C)CCCN1c2ccccc2CCc2ccc(Cl)cc21.Cl [Clomipramine HCl],102 ± 22,108,74.2 ± 2.6,69.7,88.4 ± 10,88.4,61.1 ± 1.7,58 ± 1.1,94.4 ± 13
Nc1nc(=O)c2ncn(COCCO)c2[nH]1 [Acyclovir],103 ± 7.2,107,55.9 ± 49,113,154 ± 13,87.8,91.1 ± 11,96 ± 2.8,108 ± 19
Cc1ncc(C[n+]2csc(CCO)c2C)c(N)n1.Cl.[Cl-] [Thiamine HCl (Vitamin B1)],113 ± 8.6,143,103 ± 16,88.6,59.8 ± 11,103,122 ± 39,149 ± 25,143 ± 3.5
Cc1ccc(-n2nc(C(C)(C)C)cc2NC(=O)Nc2ccc(OCCN3CCOCC3)c3ccccc23)cc1 [BIRB 796 (Doramapimod)],138 ± 41,89.6,93.5 ± 19,71.1,48.5 ± 3.4,87.4,62.1 ± 7,89.8 ± 8,103 ± 18
CC(=O)NC(CS)C(=O)O (stereo unspecified) [Acetylcysteine],91.6 ± 7.3,113,94.3 ± 16,90,97.3 ± 27,118,89.98 ± 0.47,124 ± 1.8,96.8 ± 14

SMILES,cell viability [1],cell viability [2],cell viability [3],cell viability [4],cell viability [5],cell viability [6],cell viability [7],cell viability [8],cell viability [9]
COc1cc(NC(C)CCCN)c2ncccc2c1.O=P(O)(O)O.O=P(O)(O)O (stereo unspecified) [Primaquine Diphosphate],56.3 ± 9.8,95.2,29.3 ± 9.9,49,68.2 ± 11,116,75.7 ± 10,70.5 ± 11,112 ± 1.8
CC1c2cccc(O)c2C(O)=C2C(=O)C3(O)C(O)=C(C(N)=O)C(=O)C(N(C)C)C3C(O)C21.Cl (stereo unspecified) [Doxycycline hyclate],159 ± 22,109,94.8 ± 12,114,107 ± 5.1,134,111 ± 3.3,90.9 ± 9.3,173 ± 22
CN(C)c1cc(NC(=O)CNC(C)(C)C)c(O)c2c1CC1CC3C(N(C)C)C(=O)C(C(N)=O)=C(O)C3(O)C(=O)C1=C2O (stereo unspecified) [Tigecycline],80 ± 10,121,95.8 ± 8.5,81.9,129 ± 23,120,96.7 ± 21,102 ± 22,129 ± 8.6
Clc1ccc(CCC(Cn2ccnc2)Sc2c(Cl)cccc2Cl)cc1.O=[N+]([O-])O (stereo unspecified) [Butoconazole nitrate],67.2 ± 44,99.5,36.7 ± 9.7,143,39.6 ± 1.4,186,74.6 ± 3.6,53.8 ± 16,190 ± 7.9
CN(C)NN=C1N=CN=C1C(N)=O [Dacarbazine],122 ± 9.3,92.9,110.4 ± 0.52,93.5,120 ± 16,82.7,107 ± 8,80.3 ± 24,118 ± 25
Cn1c(=O)c2[nH]cnc2n(C)c1=O.Cn1c(=O)c2[nH]cnc2n(C)c1=O.NCCN [Aminophylline],98 ± 18,95.2,93.6 ± 9.1,99.4,101 ± 5.1,75.8,72 ± 16,97.4 ± 7.5,92.5 ± 24
CN1C2CCCC1CC(NC(=O)c1nn(C)c3ccccc13)C2 (stereo unspecified) [Granisetron],112 ± 1.8,119,108 ± 9.4,81.8,108 ± 12,89.3,105 ± 4.6,110 ± 28,133 ± 31
CCOC(=O)C1=C(C)NC(C)=C(C(=O)OC)C1c1cccc([N+](=O)[O-])c1 (stereo unspecified) [Nitrendipine],111 ± 10,123,93.6 ± 17,112,104 ± 0.32,90.2,80.15 ± 0.7,95.6 ± 22,97.2 ± 5.3
Br.COc1ccc2c3c1O[C@H]1C[C@@H](O)C=C[C@@]31CCN(C)C2 [Galanthamine HBr],113 ± 6.7,102,97.02 ± 0.17,93.2,80.4 ± 8.2,73.8,97.8 ± 2.6,79.7 ± 12,118 ± 24
NCCCCC(NC(CCc1ccccc1)C(=O)O)C(=O)N1CCCC1C(=O)O.O.O (stereo unspecified) [Lisinopril dihydrate],98.2 ± 20,137,106 ± 19,113,113 ± 3.5,130,105 ± 0.53,94 ± 22,150 ± 8.1
CC(C)C(=O)Nc1ccc([N+](=O)[O-])c(C(F)(F)F)c1 [Flutamide],136 ± 7.3,139,71.8 ± 8,125,97.9 ± 8.4,78.4,78.9 ± 5.1,112 ± 33,116 ± 6.6
Cc1ncc([N+](=O)[O-])n1CC(O)CCl (stereo unspecified) [Ornidazole],94.9 ± 14,115,96 ± 7.9,83.2,111 ± 18,105,85.1 ± 4.3,88.1 ± 8.4,108 ± 10
CCC1OC(=O)C(C)C(OC2CC(C)(OC)C(O)C(C)O2)C(C)C(OC2OC(C)CC(N(C)C)C2O)C(C)(O)CC(C)C2NC(COCCOC)OC(C2C)C1(C)O (stereo unspecified) [Dirithromycin],143 ± 72,117,89.5 ± 16,94,76.3 ± 11,103,81.8 ± 15,90.6 ± 12,92.4 ± 3.8
CNNCc1ccc(C(=O)NC(C)C)cc1.Cl [Procarbazine HCl],93.5 ± 4.4,90.5,96.1 ± 13,99.7,104 ± 21,87.6,79.7 ± 13,98 ± 16,83.91 ± 0.74
COC(=O)C(Cc1ccccc1)NC(=O)C(N)CC(=O)O (stereo unspecified) [Aspartame],120 ± 6.8,152,104 ± 3.9,119,161 ± 4.4,117,100 ± 21,131 ± 23,128 ± 6.7
CCC(C)C(=O)OC1CC(C)C=C2C=CC(C)C(CCC3CC(O)CC(=O)O3)C21 (stereo unspecified) [Lovastatin],119 ± 27,115,88.2 ± 12,181,131 ± 14,142,50.7 ± 5.3,71.5 ± 6.6,93.17 ± 0.92
CCOc1nc2cccc(C(=O)OCc3oc(=O)oc3C)c2n1Cc1ccc(-c2ccccc2-c2nc(=O)o[nH]2)cc1 [Azilsartan Medoxomil],100 ± 6.8,162,107 ± 2.2,94.2,106 ± 14,124,111 ± 8.7,106 ± 18,127 ± 2.7
CC(Cc1cc2c(c(C(N)=O)c1)N(CCCO)CC2)NCCOc1ccccc1OCC(F)(F)F (stereo unspecified) [Silodosin],103 ± 7.4,99.5,106 ± 39,127,96.6 ± 16,117,82.5 ± 14,98 ± 21,94.2 ± 6.5
C[N+]1(C)[C@@H]2C[C@@H](OC(=O)C(O)(c3cccs3)c3cccs3)C[C@H]1[C@@H]1O[C@@H]12.[Br-] [Tiotropium Bromide],124 ± 17,116,106 ± 18,102,116 ± 12,103,88.9 ± 4.2,94.7 ± 18,125 ± 12
